Experimental data: the supplement of paper PMC6555819

Assays:
Test in all cases: PBM binding z-score (relative to random genomic background probes); higher = stronger binding; sequences stand for … in GC…GCGATTGACAGCGTAGAATGAAGG
[1] = test system: FXR:RXRa (NR concentration 270 nM, RXRa partner concentration 90 nM)
In short: (§1)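 Random background probes are the reference for binding z-scores. These scores derive from regression-normalized fluorescence on custom Agilent 4×180K protein-binding microarrays incubated 1 h with ligand-free nuclear receptor dimers. Binding was detected with antibodies against each partner (one per run).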

[2] = test system: LXRa:RXRa (NR concentration 270 nM, RXRa partner concentration 90 nM)
In short: as §1

[3] = test system: LXRa homodimer (NR concentration 270 nM)
In short: as §1

[4] = test system: LXRb:RXRa (NR concentration 270 nM, RXRa partner concentration 90 nM)
In short: as §1

[5] = test system: LXRb homodimer (NR concentration 270 nM)
In short: as §1

[6] = test system: PPARa:RXRa (NR concentration 270 nM, RXRa partner concentration 90 nM)
In short: as §1

[7] = test system: PPARg:RXRa (NR concentration 180 nM, RXRa partner concentration 90 nM)
In short: as §1

[8] = test system: PPARg:RXRa 270nM:90nM, anti-RXR (NR concentration 270 nM, RXRa partner concentration 90 nM)
In short: as §1

[9] = test system: PPARg:RXRa 30nM:10nM, anti-RXR (NR concentration 30 nM, RXRa partner concentration 10 nM)
In short: as §1

[10] = test system: PPARg:RXRa 90nM:30nM, anti-RXR (NR concentration 90 nM, RXRa partner concentration 30 nM)
In short: as §1

[11] = test system: PPARg:RXRa DBDmut IVT, anti-RXR (DBD mutation: RXRa K156A/R161A, NR concentration 270 nM, RXRa partner concentration 90 nM)
In short: as §1

[12] = test system: PPARg:RXRa IVT, anti-PPARg (NR concentration 270 nM, RXRa partner concentration 90 nM)
In short: as §1

[13] = test system: PPARg DBDmut:RXRa IVT, anti-PPARg (DBD mutation: PPARg1 K132A/R137A, NR concentration 270 nM, RXRa partner concentration 90 nM)
In short: as §1

[14] = test system: PPARg DBDmut IVT, anti-PPARg (DBD mutation: PPARg1 K132A/R137A, NR concentration 270 nM)
In short: as §1

[15] = test system: PPARg homodimer (NR concentration 180 nM)
In short: as §1

[16] = test system: PXR:RXRa (NR concentration 270 nM, RXRa partner concentration 90 nM)
In short: as §1

[17] = test system: PXR homodimer (NR concentration 270 nM)
In short: as §1

[18] = test system: RARa:RXR (NR concentration 270 nM, RXRa partner concentration 90 nM)
In short: as §1

[19] = test system: RARa homodimer (NR concentration 270 nM)
In short: as §1

[20] = test system: RARb:RXRa (NR concentration 270 nM, RXRa partner concentration 90 nM)
In short: as §1

Sequence	PBM binding z-score [1]	PBM binding z-score [2]	PBM binding z-score [3]	PBM binding z-score [4]	PBM binding z-score [5]	PBM binding z-score [6]	PBM binding z-score [7]	PBM binding z-score [8]	PBM binding z-score [9]	PBM binding z-score [10]	PBM binding z-score [11]	PBM binding z-score [12]	PBM binding z-score [13]	PBM binding z-score [14]	PBM binding z-score [15]	PBM binding z-score [16]	PBM binding z-score [17]	PBM binding z-score [18]	PBM binding z-score [19]	PBM binding z-score [20]
TCATATAGGTAATACAGGTGAAAGGCGGCATCTA	1.01	1.22	0.706	0.93	0.000841	2.25	2.3	3.69	4.62	4.1	4.33	3.42	1.73	1.03	1.29	1.04	0.592	1.33	1.69	0.697
ATATGTAGGGTATCGGGTCATTCAGTTTGCGCAT	2.08	2.17	1.58	3.25	1.84	4.3	5.64	5.05	2.42	4.32	6.53	6.58	2.46	2.33	2.08	3.66	7.07	2.95	0.891	2.09
ACTAGCAGGCCTAGTTTGGGTCACTCAAACAAAG	-0.223	-0.267	-0.434	0.356	-0.757	1.13	-0.314	0.138	-0.572	-0.184	-0.402	0.669	-0.351	-1.26	-0.416	0.282	-0.591	1.1	-0.718	0.83
TCATACAGGTAAAAGGTGAAAGTCGGTGTGGTAA	1.87	1.87	-0.0272	2.18	0.661	4.39	6.38	6.45	5.73	7.08	3.28	3.68	0.157	1.18	1.6	1.83	0.448	3.13	1.16	2.1
TCTATTAGTTGATTAGGGCATCCGAAACAGCGGA	0.685	0.731	0.192	0.397	0.553	0.769	0.185	1.91	3.47	2.78	2.14	1.16	0.865	0.919	1.28	0.607	0.652	0.754	1.52	0.788
TAGCCTAGGTCATGCGGGGCAGTATAGTGTCGGC	3.99	3.24	0.431	2.23	0.295	3.56	2.18	2.41	0.0404	1.28	1.69	3.02	0.874	-0.0244	0.993	2.16	-0.37	2.61	-0.595	3.75
ATCTCTAAGTAACAAGTTCAGTGAAAGAGAGGAC	0.888	0.954	0.532	0.595	0.901	0.572	0.408	0.672	0.701	0.344	0.199	0.166	0.885	0.883	1.43	1.63	1.97	1.18	1.73	1.57
CGAACTAGGTCATCCAGAACAGTGAATACATTGA	4.08	2.69	0.739	2.14	0.118	4.64	7.99	6.91	4.38	6.42	8.45	8.49	6.73	4.45	3.59	1.48	0.368	2.32	0.855	3.83
TAGCCTAGGACATGGGCCAGTATACCACGCGAAC	-0.615	-0.64	-0.616	-0.618	-0.673	-0.454	0.715	-0.284	-0.595	-0.49	-1.18	-0.594	-0.263	-0.978	-0.814	-0.387	-0.477	-0.815	-0.515	0.0238
ACTAGAAGGCCAAGTTTGGGTCACTCAAACAAAG	0.681	0.517	-0.0475	0.902	-0.474	1.52	0.293	0.723	-0.386	0.134	0.0334	1.25	-0.516	-0.287	0.742	1.2	-0.219	2.15	-0.267	2.71
TCTTGTAGATCAGCAGATTAAGAAAGCTGGCCAA	-0.0778	-0.0855	-0.478	-0.134	-0.494	0.385	-0.628	0.95	2.75	1.92	1.64	-0.0378	-0.256	0.452	-0.374	-0.148	-0.568	-0.157	0.205	-0.229
CGAACTAGGTCGGAACAGGACAGTGAAGGATGAT	-0.0248	-0.452	-0.434	-0.642	-1	0.71	1.23	0.719	0.0935	0.234	4.12	3.56	0.508	-0.428	-0.2	-0.28	-0.583	0.314	-0.0866	0.543
GCTTACGGGTCACAGGTTATAGCATGAATAGAAT	6.03	3.91	-0.00317	3.73	0.0394	5.75	7.57	6.67	4.61	6.2	4.72	5.4	2.51	1.47	1.81	3.52	-0.0291	4.84	0.515	4.03
CCGACTCGGGCAAAGGTTACCATACTCAGTACGA	1.22	1.83	-0.0865	1.94	-0.792	4.45	8.25	8.33	7.28	9.75	1.5	4.06	-0.108	-0.188	2.32	2.01	-0.0786	3.12	0.537	2.04
AGAATGAGGTTACCAAAGATCAGAGAAACGCTTG	2.03	6.18	0.173	3.6	-0.0648	3.32	2.75	2.19	0.774	1.78	3.76	3.32	1.01	0.709	0.304	1.28	0.161	2.02	0.489	2.09
AGTCAAAGTTCATCTAGGTAACGTAGGATATGCT	6.48	6.18	5.41	3.66	1.7	4.7	6.41	6.28	3.31	5.55	1.16	3.96	1.76	1.26	2.37	5.12	7.16	3.89	1.67	4.85
TCATGTAGGTAAAGGTGAAAGTCGAACGATATGA	1.05	1.11	-0.13	1.23	-0.337	3.46	4.4	4.72	4.32	4.81	4.4	4.97	1.57	1.56	0.969	0.939	0.207	1.53	0.733	2.05
AGAACGAGGGCACGCTGAGCTGATAGCAGAGTAG	0.647	0.277	-0.751	-0.0518	-0.909	1.98	1.91	1.81	0.448	0.908	4.56	3.89	0.483	-0.228	0.179	-0.0742	-0.541	0.485	-0.937	2.39
CGAACTAAGTCAAGGACAGTGAATCTCCGCACGC	-0.155	-0.206	-0.211	-0.441	-0.793	-0.228	0.372	-0.132	-0.287	-0.694	0.868	0.214	-0.424	-0.249	-0.418	-0.229	-0.329	0.0296	-0.646	0.556
ATCTCTAGGTAAAAGTTCAGTCAATCCCGAGGAT	0.989	1.98	1.79	1.6	1.34	4.61	8.25	8.34	7.47	9.66	2.32	4.22	1.46	1.49	1.74	2.36	2.13	1.68	1.1	2.64
CCGACTGGGGCAGAGAGGTTACCATACCATCCGG	-0.137	0.273	-0.349	0.271	-1.44	1.48	1.35	1.6	-0.221	0.899	2.02	1.91	-0.515	-1.59	0.15	0.359	-0.131	0.845	0.129	1.24
CCTTACCGGTCACTCCAGGTTATAGCATCGGAGT	2.6	6.15	4.71	2.67	1.65	1.3	0.603	0.901	0.0814	0.653	1.13	1.44	-0.00194	-0.042	1.6	1.94	1.24	1.37	1.2	2.9
ACTAGCAGGCCAAGTTTCGGTCACTCAAACAAAG	-0.253	-0.249	0.38	-0.133	-0.471	-0.0764	-0.26	-0.531	-0.703	-0.73	0.73	0.753	-0.762	-0.738	-0.0877	-0.355	-0.0865	0.0207	-0.205	1.56
GGAACGAGGGCAAGTCGATAGCAGAGTTTGATGG	0.383	0.00226	-0.566	-0.0585	-0.781	1.48	0.928	0.703	-0.275	0.116	3.57	2.5	-0.206	-0.527	-0.162	0.167	0.469	-0.0113	-0.744	2.41
AGAATGAGGTTTTACGTAGATCAGGGAAGAAAGT	-0.139	-0.0557	-0.184	-0.13	-0.304	-0.000129	0.251	-0.0665	0.263	0.297	0.314	-0.118	0.643	0.771	0.322	0.0449	0.0851	0.000653	0.0667	-0.00199
TTACCAAGGTGAGCCGAGGTCGTTGATCCAACTC	2.53	1.33	-0.48	1.11	-1.11	2.19	0.623	1.32	-0.155	0.541	1.46	2.45	0.0524	0.067	-0.0527	4.95	0.39	1.95	-0.75	1.99
AGTCAAAGTTCATCTAGCTAACGTAAGATATGCT	6.22	5.88	4.89	3.8	1.73	4.45	6.14	6.05	3.68	5.44	0.278	2.41	1.28	0.69	2.37	4.83	4.89	3.89	1.29	4.79
ATAGAAAGGTCGAGGTGAGTATAGAGAAAGGGAA	4.25	3.22	0.369	2.75	0.952	4.36	3.26	3.43	1.67	2.2	0.449	1.99	1.74	0.872	2.34	2.55	0.613	3.6	1.71	4
